Several values for one entry are separate records, joined by “and”; a condition that tells them apart may be missing. Equal entries are not always repeated. Records with an inconclusive call do not appear. Activity calls are given as the source filed them. How the source made its calls, unless noted: active means hit-call score of the fitted dose curve at least 0.9, where 1 is the maximum; inconclusive means response in the unintended direction; inactive means score below 0.9.
Assays:
[1] = Tanguay_ZF_120hpf_SWIM_legacy: (Legacy) Oregon State University Tanguay Lab 120 Hour Post-fertilization zebrafish Assay for Swim Bladder Malformation (AID 2283654);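 further: swim bladder malformation in each larva scored yes or no under brightfield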
How it was run: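 Embryos lacking chorions were exposed individually and statically to test chemical from 6 to 120 hpf at 28C, with 0.64% DMSO as vehicle. At 120 hpf, swim bladder malformation was recorded as present or absent by brightfield microscopy.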

[2] = Tanguay_ZF_120hpf_TRUN_legacy: (Legacy) Oregon State University Tanguay Lab 120 Hour Post-fertilization zebrafish Assay for Truncated Body (AID 2283655)
How it was run: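 Truncated body is recorded as a binary endpoint at 120 hpf by brightfield imaging of wild-type 5D larvae. Exposure runs statically from 6 hpf at 28C with 0.64% DMSO; embryos dying earlier are not scored.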

[3] = Tanguay_ZF_120hpf_NC_legacy: (Legacy) Oregon State University Tanguay Lab 120 Hour Post-fertilization zebrafish Assay for Notochord and Tail Malformation (AID 2283656)
How it was run: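 Dechorionated Tropical 5D wild-type zebrafish embryos, one per well from 6 hpf, statically exposed to 120 hpf at 28C in 0.64% DMSO final. Notochord distortion scored present/absent by brightfield; dead embryos excluded.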

[4] = read-out: ABC Transporter (ABCB1), ABCB1 (gene 5243); test: CLD_ABCB1_6hr: CellzDirect (CLD) Gene Expression Assay for ABC Transporter (ABCB1) at 6 hours (AID 2283659);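 further: hits raise ABCB1 transcript above the DMSO vehicle baseline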
How it was run: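 Primary human hepatocytes (two donor preparations) dosed daily for two days with chemicals at multiple concentrations, 0.2% DMSO vehicle; harvested 6 h post-dose. ABCB1 mRNA induction quantified by qNPA chemiluminescence; gain-of-signal fitted versus DMSO.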

[5] = read-out: xenobiotic metabolism (CYP1A2), CYP1A2 (gene 1544); test: CLD_CYP1A2_6hr: CellzDirect (CLD) Gene Expression Assay for xenobiotic metabolism (CYP1A2) at 6 hours (AID 2283663);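 on AC50: potency is for induction meaning a rise in mRNA above DMSO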
How it was run: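 Primary human hepatocytes from two donor preparations, dosed daily with multiple concentrations in 0.2% DMSO and harvested at 6 h. CYP1A2 mRNA induction measured by chemiluminescent qNPA, gain of signal fitted against DMSO; cytotoxicity flagged morphologically.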

[6] = Tanguay_ZF_120hpf_TR_legacy: (Legacy) Oregon State University Tanguay Lab 120 Hour Post-fertilization zebrafish Assay for Touch Response (AID 2283667)
How it was run: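 5D WT embryos; static exposure to 120 hpf, 28C, sealed/dark; DMSO 0.64% v/v final. TR scored present/absent; dead embryos excluded. Pos ctrl 5uM trimethyltin chloride.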

[7] = read-out: xenobiotic metabolism (CYP1A1), CYP1A1 (gene 1543); test: CLD_CYP1A1_24hr: CellzDirect (CLD) Gene Expression Assay for xenobiotic metabolism (CYP1A1) at 24 hours (AID 2283673);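 further: CYP1A1 mRNA level by quantitative nuclease protection with chemiluminescence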
How it was run: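 Primary human hepatocytes dosed daily with fresh solutions in 0.2% DMSO vehicle. mRNA measured at 24 h by quantitative nuclease protection assay with chemiluminescence; gain-of-signal fit versus DMSO, with morphology-based cytotoxicity flags.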

[8] = read-out: Broad substrate specificity ATP-binding cassette transporter ABCG2 (Homo sapiens) (UniProt Q9UNQ0); test: CLD_ABCG2_6hr: CellzDirect (CLD) Gene Expression Assay for ABC Transporter (ABCG2) at 6 hours (AID 2283660)
How it was run: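 Primary human hepatocytes dosed daily with chemicals at multiple concentrations (0.2% DMSO vehicle), harvested 6 h after dosing. ABCG2 mRNA induction read by quantitative nuclease protection assay (qNPA) chemiluminescence; gain of signal fitted against DMSO baseline.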

[9] = test system: Thyroperoxidase (TPO), gene 54314; test: CCTE_Simmons_AUR_rTPO: CCTE's Amplex UltraRed Assay for Thyroperoxidase (TPO) Inhibition, Simmons Lab (AID 2283662);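 on AC50: potency for loss of signal meaning inhibition of peroxidase activity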
How it was run: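 Endpoint is decreased Amplex UltraRed fluorescence after a 30-min, 37C reaction of rat thyroid microsomes with 300 uM H2O2. Eight test concentrations (5 nM–87.5 uM final) in 0.5% DMSO, three biological replicates each.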

[10] = read-out: xenobiotic metabolism (CYP2C9), CYP2C9 (gene 1559); test: CLD_CYP2C9_6hr: CellzDirect (CLD) Gene Expression Assay for xenobiotic metabolism (CYP2C9) at 6 hours (AID 2283664)
How it was run: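 Primary human hepatocytes dosed daily with test chemicals at multiple concentrations; harvested at 6 h. CYP2C9 mRNA induction measured by qNPA chemiluminescence. Gain of signal fitted against 0.2% DMSO vehicle; cytotoxicity annotated from phase-contrast morphology.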

[11] = CCTE_Simmons_CellTiterGLO_HEK293T: Viability Assessment in CCTE's Assays for Thyroperoxidase (TPO) Inhibition, Simmons Lab (AID 2283665);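 on AC50: cells exposed to compound for 24 h before readout; actives reduce ATP signal below DMSO vehicle meaning cytotoxicity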
How it was run: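 HEK293T cells in DMEM with 1% FBS, dosed 24 h at 37C with 8 concentrations, 5 nM–87.5 uM final, 0.5% DMSO. ATP measured by CellTiter Glo luminescence; loss of signal vs DMSO, three biological replicates.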

[12] = read-out: alkyl and aryl transferase (GSTA2), GSTA2 (gene 2939); test: CLD_GSTA2_6hr: CellzDirect (CLD) Gene Expression Assay for alkyl and aryl transferase (GSTA2) at 6 hours (AID 2283666)
How it was run: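 Primary human hepatocytes from two donor preparations were dosed daily with fresh compound at multiple concentrations, 0.2% DMSO vehicle. GSTA2 mRNA was measured at 6 hours by qNPA chemiluminescence; induction fitted relative to DMSO, with cytotoxicity flagged morphologically.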

[13] = read-out: sulfotransferase (SULT2A), SULT2A1 (gene 6822); test: CLD_SULT2A_6hr: CellzDirect (CLD) Gene Expression Assay for sulfotransferase (SULT2A) at 6 hours (AID 2283669);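 further: hits raise transcript level above the DMSO vehicle baseline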
How it was run: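 Primary human hepatocytes from two donor preparations were dosed daily with chemicals or 0.2% DMSO and harvested at 6 h. Transcript induction read by qNPA chemiluminescence, fitted for gain of signal relative to DMSO; morphology-based cytotoxicity annotated.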

[14] = read-out: ABC Transporter (ABCB11), ABCB11 (gene 8647); test: CLD_ABCB11_24hr: CellzDirect (CLD) Gene Expression Assay for ABC Transporter (ABCB11) at 24 hours (AID 2283674; active means hit-call score of the fitted dose curve at least 0.9, where 1 is the maximum; inactive means score below 0.9)
How it was run: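 Primary human hepatocytes were dosed daily for two days, with 0.2% DMSO vehicle. ABCB11 mRNA induction was measured at 24 hours by quantitative nuclease protection assay with chemiluminescence. Gain of signal was fitted relative to DMSO.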

[15] = read-out: solute carrier (SLC22A6), SLC22A6 (gene 9356); test: LTEA_HepaRG_SLC22A6: Life Technologies and Expression Analysis (LTEA) Assay for solute carrier (SLC22A6) using HepaRG (AID 2283653; active means hit-call score of the fitted dose curve at least 0.9, where 1 is the maximum; inactive means score below 0.9); settings: mRNA level, 48 h; actives raise or lower the signal
How it was run: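 Read-out is SLC22A6 transcript level by qRT-PCR, normalised to three housekeeping genes and fitted for gain or loss relative to 0.5% DMSO vehicle. Human HepaRG cells received chemicals at up to 100 uM for 48 h.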

[16] = read-out: solute carrier (SLC10A1), SLC10A1 (gene 6554); test: LTEA_HepaRG_SLC10A1: Life Technologies and Expression Analysis (LTEA) Assay for solute carrier (SLC10A1) using HepaRG (AID 2283657; active means hit-call score of the fitted dose curve at least 0.9, where 1 is the maximum; inactive means score below 0.9); settings: mRNA level, 48 h; actives raise or lower the signal
How it was run: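 Transcript levels were measured by qRT-PCR after human HepaRG cells received test chemical for 48 hours, up to 100 uM in half-log dilutions. Values come from bidirectional concentration-response fitting relative to 0.5% DMSO vehicle.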

[17] = read-out: matrix metalloproteinase-1 (MMP1), MMP1 (gene 4312); test: LTEA_HepaRG_MMP1: Life Technologies and Expression Analysis (LTEA) Assay for matrix metalloproteinase-1 (MMP1) using HepaRG (AID 2283658; active means hit-call score of the fitted dose curve at least 0.9, where 1 is the maximum; inactive means score below 0.9); settings: mRNA level, 48 h; actives raise or lower the signal
How it was run: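 HepaRG, ~100,000 cells/well, 48 h pre-culture; serum-free induction medium; test chemical 8 conc (max 100 uM, half-log), duplicate, 48 h; 0.5% DMSO; qRT-PCR MMP1, housekeeping-normalized; gain/loss fit vs DMSO.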

[18] = read-out: Cytochrome P450 (CYP24A1_1), CYP24A1 (gene 1591); test: LTEA_HepaRG_CYP24A1_1: Life Technologies and Expression Analysis (LTEA) Assay for Cytochrome P450 (CYP24A1_1) using HepaRG (AID 2283671; active means hit-call score of the fitted dose curve at least 0.9, where 1 is the maximum; inactive means score below 0.9); settings: mRNA level, 48 h; actives raise or lower the signal
How it was run: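 In this test, gene induction or suppression of CYP24A1 in human HepaRG liver cells is measured by qRT-PCR after 48 h chemical treatment (eight concentrations, maximum 100 uM). Values are fitted bidirectionally relative to DMSO.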

[19] = read-out: glucuronosyltransferase (UGT1A1), UGT1A1 (gene 54658); test: CLD_UGT1A1_6hr: CellzDirect (CLD) Gene Expression Assay for glucuronosyltransferase (UGT1A1) at 6 hours (AID 2283672)
How it was run: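 Primary human hepatocytes from two donor preparations, dosed with fresh solutions in 0.2% DMSO, harvested at 6 h. UGT1A1 mRNA measured by qNPA chemiluminescence; induction fitted upward versus DMSO.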

[20] = read-out: xenobiotic metabolism (CYP1A1), CYP1A1 (gene 1543); test: CLD_CYP1A1_6hr: CellzDirect (CLD) Gene Expression Assay for xenobiotic metabolism (CYP1A1) at 6 hours (AID 2283661);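 on AC50: potency for transcript induction above DMSO vehicle baseline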
How it was run: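 Primary human hepatocytes from two donors, compound versus 0.2% DMSO vehicle. CYP1A1 mRNA measured 6 h after dosing by quantitative nuclease protection assay with chemiluminescent read-out; induction fitted relative to DMSO, cytotoxicity flagged by microscopy.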

Measured: AC50

Chain of Broad substrate specificity ATP-binding cassette transporter ABCG2 (Homo sapiens) (Q9UNQ0 whole entry, looked up): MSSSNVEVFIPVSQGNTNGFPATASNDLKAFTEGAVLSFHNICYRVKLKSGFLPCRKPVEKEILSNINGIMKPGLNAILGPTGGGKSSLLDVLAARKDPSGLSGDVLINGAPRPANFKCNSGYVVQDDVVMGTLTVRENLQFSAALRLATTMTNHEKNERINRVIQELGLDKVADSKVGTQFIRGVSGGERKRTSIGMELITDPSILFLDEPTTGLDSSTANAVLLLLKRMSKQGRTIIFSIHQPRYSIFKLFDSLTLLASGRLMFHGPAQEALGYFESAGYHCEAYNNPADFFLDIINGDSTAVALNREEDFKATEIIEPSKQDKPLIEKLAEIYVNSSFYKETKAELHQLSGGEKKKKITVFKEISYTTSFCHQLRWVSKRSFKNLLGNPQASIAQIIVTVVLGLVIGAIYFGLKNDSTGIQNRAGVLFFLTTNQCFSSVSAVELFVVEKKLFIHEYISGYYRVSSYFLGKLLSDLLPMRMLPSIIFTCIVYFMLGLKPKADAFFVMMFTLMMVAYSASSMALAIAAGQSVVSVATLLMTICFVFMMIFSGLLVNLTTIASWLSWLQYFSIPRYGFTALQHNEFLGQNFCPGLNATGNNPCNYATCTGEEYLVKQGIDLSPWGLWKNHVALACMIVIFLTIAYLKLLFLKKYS

Cn1c(-c2ccccc2)cc(-c2ccccc2)[n+]1C
active: [7] 0.158 µM
inactive: [1] | [2] | [3] | [4] | [5] | [6]

CS(=O)(=O)c1ccc(C(=O)C2C(=O)CCCC2=O)c([N+](=O)[O-])c1
active: [9] 30.6 µM
inactive: [1] | [2] | [4] | [8] | [5] | [10] | [11] | [12] | [6] | [13] | [7] | [14]

Nc1c(Cl)c(Cl)nc(C(=O)O)c1Cl
inactive: [15] | [16] | [17] | [4] | [8] | [10] | [12] | [6] | [18] | [19] | [7]
active: [5] 33 µM

CCOc1cc(C(C)(C)C)ccc1C1COC(c2c(F)cccc2F)=N1 (stereo unspecified)
active: [7] 20 µM
inactive: [1] | [2] | [4] | [8] | [5] | [12] | [6]

COC(=O)c1c(C(F)F)nc(C(F)(F)F)c(C2=NCCS2)c1CC(C)C
active: [20] 1.91 µM | [5] 0.665 µM | [7] 36.1 µM
inactive: [1] | [2] | [3] | [4] | [12] | [14]

CCOc1nc(C(Cl)(Cl)Cl)ns1
active: [11] 82.9 µM and 70.4 µM
inactive: [1] | [2] | [4] | [8] | [9] | [5] | [10] | [12] | [6] | [13] | [19] | [7]

CC1(C)C(C=C(Cl)Cl)C1C(=O)OC(C#N)c1cccc(Oc2ccccc2)c1 (stereo unspecified)
inactive: [1] | [2] | [4] | [8] | [12] | [6]
active: [5] 2.15 µM | [7] 8.15 µM

O=C1C2CC=CCC2C(=O)N1SC(Cl)(Cl)Cl (stereo unspecified)
inactive: [1] | [2] | [4] | [8] | [10] | [12] | [6] | [7]

C=C(C)CN(CC)c1c([N+](=O)[O-])cc(C(F)(F)F)cc1[N+](=O)[O-]
active: [7] 20 µM
inactive: [1] | [2] | [3] | [4] | [20] | [5] | [12] | [6] | [19] | [14]

COc1ccc(-c2ccccc2)cc1NNC(=O)OC(C)C
active: [20] 0.429 µM | [9] 1.84 µM | [5] 0.798 µM | [11] 42.4 µM | [7] 14.1 µM
inactive: [1] | [2] | [3] | [4] | [8] | [10] | [6]

From PubChem BioAssay (EPA / NIEHS)
